The values below come from PubChem BioAssay (NCATS).

Molecules are shown by their SMILES. Results filed as inconclusive are left out. Values without a mark were called inactive. Activity calls are given as the source filed them. The call rests on the fitted dose curve; in most records, active means well fitted inhibition curve with a large enough effect; inconclusive means small, poorly fitted or top-dose-only effect; inactive means no such curve, though single readings can be large or run the other way.
On the % scale 0 is the no-effect control and ±100 the full control effect; potency means the concentration at half of the fitted maximal effect.

For this experiment, the target named is Aldehyde dehydrogenase 1A1 (Homo sapiens) (UniProt P00352). Nature of the experiment: qHTS for Inhibitors of the Aldehyde Dehydrogenase Family (ALDH1A1) Confirmatory screens (AID 2061316). Further: nearly all actives have a fitted effect of over 65% in size. Particulars: ALDH inhibition qHTS; series mostly up to 47.3 µM; activity change, negative = inhibition: at the top concentration.
Take `O=C1Nc2ccccc2/C1=C/c1cc(Cl)c(O)c(Cl)c1`: the Potency was 17.9 µM (active). The same measure, in the same setting: in the case of `Cc1cc(C)nc(NC(=S)N2CCN(c3cc(Cl)cc(Cl)n3)CC2)c1` it was 3.57 µM (active).

On to `COc1ccc(NC(=O)c2[nH]c(C)c(C(C)=O)c2C)cc1S(=O)(=O)Nc1ccc(C#N)cc1`, for which the Potency was 11.3 µM (active).

On to `O=C1Nc2cc(Cl)ccc2Nc2cscc21`, for which the Potency is 7.12 µM (active).

Consider `Fc1ccc(NC(=S)Nc2nnc(-c3ccncc3)s2)cc1C(F)(F)F`, for which the Potency is 5.04 µM (active). As to `Cc1ccc(CNc2ccccc2C(=O)Nc2nc(-c3ccccc3)cs2)cc1`, the Potency was 22.5 µM (active). `Cc1ccc(CNc2ncnc3ccc(-c4sc(C)nc4C)cc23)o1`: the Potency is 15.9 µM (active). `Nc1scc2c(C(=O)O)nn(-c3ccccc3)c(=O)c12`: the Potency was 5.04 µM (active). `CCC(=O)Nc1ccc(OCc2cc(C3Nc4ccccc4C(=O)N3Cc3ccccc3)ccc2OC)cc1` (centres undefined): the “activity change, negative = inhibition” value is -24.9%. Regarding `c1nc(NC[C@@H]2CCCO2)c2cc(-c3ccc4c(c3)OCO4)ccc2n1`, the Potency is 20.1 µM (active).

Turning to `CN(C)c1cccc(N2CCN(c3nn4c(=O)c5ccccc5nc4s3)CC2)c1`, the Potency is 10.1 µM (active). Regarding `NC(=O)C1CCN(c2ncc(Br)s2)CC1`, the Potency is 4.49 µM (active). As to `O=C1Nc2ccccc2C12CC2c1cc(Cl)c(O)c(Cl)c1` (centres undefined), the “activity change, negative = inhibition” value was -1.98%. For `O=C([C@H](Cc1ccc(O[S+](=O)([O-])c2ccccn2)cc1)N[S+](=O)([O-])c1cccc2cnccc12)N1CCN(c2ccccc2)CC1`, the Potency is 7.98 µM (active).
